# High-throughput results (PubChem)
# m5-HT2A agonist – agonists of mouse serotonin 5-HT2A receptor (HTR2A). P35363. activation, % at 7.6 µM. 360,000 compounds, 0.66% hits. CHO-K1 mHTR2A beta-arrestin complementation, luminescence; percent of 30 µM serotonin response;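 active = activation above a run cutoff, the mean activation of all tested compounds plus 3 SD, cut at about 14% in these data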;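 note: 0% = plate median of compound wells and 100% = 30 µM serotonin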
# Target sequence (P35363 whole entry, looked up): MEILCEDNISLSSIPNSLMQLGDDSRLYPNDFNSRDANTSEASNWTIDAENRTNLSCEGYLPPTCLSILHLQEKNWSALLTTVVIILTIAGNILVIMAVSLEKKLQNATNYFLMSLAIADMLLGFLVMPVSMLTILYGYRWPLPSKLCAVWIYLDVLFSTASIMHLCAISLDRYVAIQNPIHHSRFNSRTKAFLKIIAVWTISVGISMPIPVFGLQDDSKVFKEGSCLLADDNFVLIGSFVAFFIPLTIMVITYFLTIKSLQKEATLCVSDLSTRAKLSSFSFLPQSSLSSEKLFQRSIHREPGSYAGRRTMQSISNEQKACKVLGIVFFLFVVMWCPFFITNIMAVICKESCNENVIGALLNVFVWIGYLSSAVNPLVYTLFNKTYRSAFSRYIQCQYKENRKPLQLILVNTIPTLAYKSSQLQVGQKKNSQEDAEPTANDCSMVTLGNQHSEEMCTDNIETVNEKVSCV
# HGIII-sPLA2 inh – Blocks human group III sPLA2 activity; QFRET BODIPY PC-A2 liposome hydrolysis, fluorescence; 370,000 compounds, 0.56% hits; inhibition, % at 12.2 µM;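 active = inhibition above mean plus 3 SD of compounds lying within the high and low control bounds, cut at about 19% in these data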;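 note: 0% = median of test compound wells and 100% = no enzyme DMSO wells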
# HTR5A inv ctr – inverse agonist of human HTR5A in OPRM1-OPRD1 counter-screen; 340,000 compounds, 0.083% hits; inhibition, % at 9.3 µM; HTR5A cell line, luminescence, inverse agonism; AID 504634; in the data active = inhibition mostly above about 23%, no sharp cut-off; inactive = mostly below about 18%;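 note: 0% = cells with DMSO and 100% = no-cell wells with DMSO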
# OPRM1-OPRD1 ag – OPRM1-OPRD1 heterodimerization agonism | P35372+P41143 | cells, luminescence | activation, % at 9.3 µM | 340,000 compounds, 0.3% hits; in the data active = activation above about 18%;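 note: 0% = vehicle-treated cells and 100% = reference agonist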
# OPRM1-OPRD1 inv – inverse agonist of human OPRM1-OPRD1 heterodimerization; P35372+P41143; cell-based MOR-DOR heterodimer luminescence, inverse agonism; inhibition, % at 9.3 µM; 340,000 compounds, 0.21% hits; AID 504357; in the data active = inhibition above about 22%, passing the limit was not always enough;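 note: 0% = cells with DMSO and 100% = wells without cells with DMSO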
# HTR5A ag ctr – HTR5A agonism, opioid heterodimer counter-screen. P47898. HTR5A agonist assay, luminescence, cell-based. activation, % at 9.3 µM. 340,000 compounds, 0.61% hits. AID 504692; in the data active = activation mostly above about 9.5%, no sharp cut-off; inactive = mostly below about 7.6%;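 note: 0% = cells with vehicle only and 100% = reference agonist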
# Numbers without * were called inactive; i = inactive; · = no result given. Rows were chosen to be rich in hits. Some 2.2% of all compounds tested hit in one or more screens of this group.
SMILES,m5-HT2A agonist,HGIII-sPLA2 inh,HTR5A inv ctr,OPRM1-OPRD1 ag,OPRM1-OPRD1 inv,HTR5A ag ctr
COc1ccc(/C=N\NC(=O)c2ccc(Cn3cc(Br)c([N+](=O)[O-])n3)o2)c(OC)c1C,3,5,-25,-1,3,11*
O=C1C=CC(=O)c2c(O)c(N3CCN(CCO)CC3)c(Cl)c(O)c21,8,-13,11,21*,-109,-3
COc1ccccc1N1CCN(C(=O)C2CCN(C(=O)c3cccc(Cl)c3)CC2)CC1,4,-2,-3,-1,5,1
COc1ccc(CNC(=O)CN2C(=O)C(C)N(c3ccc(C)cc3)C2=O)cc1 (stereo unspecified),-6,-6,-8,-1,8,12*
COc1ccc2sc(N(CCCN(C)C)C(=O)c3ccc(S(=O)(=O)N4CCc5ccccc5C4)cc3)nc2c1,-8,-20,-34,23*,-124,14*
COc1ccc(-c2c(-c3cc(OC)cc(OC)c3)n(C)c3ccc(-c4cnc(OC)nc4)cc23)cc1,3,0,-8,0,2,-2
CC1CCN(c2ccc(C(=O)O)cc2NS(=O)(=O)c2ccc(C(C)(C)C)cc2)CC1,·,-37,·,·,·,·
O=c1c2ccccc2nc(/C=C/c2ccccc2)n1CCCO,0,-1,-35,-3,15,9.9*
CCn1nc(NC(=O)c2cccnc2)c2cc3cccc(C)c3nc21,3,-6,-66,12,-65,18*
COc1ccccc1CCn1cnc(-c2cccc(F)c2)c1C(C)C,·,-2,·,·,·,·
O=C(c1cc2ccccc2o1)N1CCN(Cc2ccc3c(c2)OCO3)CC1,-7,-11,-11,-3,9,11*
CCOC(=O)CN1C(=O)C(CC)Oc2ccccc21 (stereo unspecified),5,8,6,-2,10,-1
NC(=O)c1ncn([C@@H]2O[C@H](C(=O)N[C@H](Cc3c[nH]c4ccccc34)C(=O)N3CCN(CC(=O)N4CCCC4)CC3)[C@@H](O)[C@H]2O)n1,·,3,·,·,·,·
C=CCOC(=O)N[C@H](c1ccc2ccccc2c1)[C@H](C)/C=C/CC(=O)OC,·,-11,·,·,·,·
CCOC(=O)c1sc(N(Cc2ccccc2)C(=O)COC(=O)c2ccccc2O)nc1C,0,-5,-7,0,1,2
COC(=O)C1=C(O)CSC1=Nc1cccc(C(F)(F)F)c1,2,-16,-1,-3,13,14*
OC[C@@H]1CN(Cc2ccc(-c3ccccc3)cc2)C[C@H](n2cnc3c(NCc4ccco4)ncnc32)O1,18*,-45,·,·,·,·
COc1cccc(N(C)C(=O)[C@@H](C)[C@@H](O)c2ccc(C(C)=O)cc2)c1,·,1,·,·,·,·
O=C(CCl)N=c1sccn1Cc1cccc2ccccc12,-1,4,-21,74*,-396,73*
COC1Cc2ccccc2N(C(=O)N2CCN(CCO)CC2)c2ccccc21 (stereo unspecified),3,1,-12,3,-13,14*
O=C(NCc1cccs1)C1CCN(S(=O)(=O)c2ccc([N+](=O)[O-])cc2)CC1,·,4,·,·,·,·
CC(=O)Nc1ccccc1O,-2,0,-8,0,0,2
CCCOc1ccc(C(=O)Nc2ccc(N3CCN(C(C)=O)CC3)cc2)cc1,-5,4,2,-2,13,-2
CC(C)CN1C(=O)C[C@@]2(C(=O)N(C)c3ccc(NS(=O)(=O)C4CCCCC4)cc32)C1c1ccccc1 (stereo partly specified),·,-11,·,·,·,·
O=C(Nc1ccncc1)Nc1cccc(C(F)(F)F)c1,-7,-18,-53,4,-12,10*
SMILES,m5-HT2A agonist,HGIII-sPLA2 inh,HTR5A inv ctr,OPRM1-OPRD1 ag,OPRM1-OPRD1 inv,HTR5A ag ctr
Cc1ccc(C(=O)C2=C(O)C(=O)N(Cc3ccco3)C2c2cccc(Br)c2)o1 (stereo unspecified),0,4,-8,-1,7,2
O=S(=O)(Nc1nc(-c2sccc2Cl)cs1)c1cc(Cl)ccc1Cl,20*,·,15,0,1,4
CN[C@H]1C[C@H]2c3[nH]c4c(-c5ccc6c(c5)OCO6)cccc4c3CCN2C[C@H]1[C@H](C)O,·,0,·,·,·,·
OCCN=C1CCCc2c1[nH]c1ccc(Cl)cc21,2,-2,-7,3,-15,13*
Cc1ccc(/C=N\NC(=O)c2cc(OCC(F)(F)F)ccc2OCC(F)(F)F)cc1,1,9,-48,28*,-128,15*
COc1ccc(/C=N\NC(=O)c2cc(OCC(F)(F)F)ccc2OCC(F)(F)F)cc1,3,4,1,16,-80,0
CCc1sc(C(=O)NCCCn2ccnc2)cc1Br,-1,-7,-37,-2,7,10*
O=C(OC12CCCN(C1)/C(=C/c1cccc(Cl)c1)C2)c1ccccc1 (stereo unspecified),·,-8,·,·,·,·
O=S1(=O)c2ccccc2-c2c(nnn2CC2CCCCC2)CN1C1CC1,·,1,·,·,·,·
CCN(CC)S(=O)(=O)c1ccc2[nH]c(=O)[nH]c2c1,-5,6,-13,2,-9,9.5*
COc1cc2c(c(OC)c1OC)-c1ccc(OC)c(=O)cc1C(NC(C)=O)CC2 (stereo unspecified),9,3,9,-1,7,-2
COc1ccc(CCNC(=O)c2cc(S(=O)(=O)N3CCOCC3)cn2C)cc1OC,-2,1,-22,0,0,7
O=C(NN=Cc1cccc(OCc2ccccc2)c1)c1cc(-c2ccc(Cl)cc2)n[nH]1,·,-11,·,·,·,·
Oc1ccc(/C=N/Nc2nccnc2Cl)c(O)c1,-6,-38,9,1,-5,-1
O=C(/C=C/c1ccccc1)N(c1ccccn1)C1CCCCC1,2,0,4,-2,12,6
CCOC(=O)C1=CCN(S(=O)(=O)c2ccc(Br)cc2)C1c1ccc(Br)cc1 (stereo unspecified),·,-1,·,·,·,·
COC(=O)c1cc2c(s1)CS(=O)C2 (stereo unspecified),0,1,7,-1,5,12*
Cc1cc(C)n2nc(SCC(=O)Nc3ccccc3)nc2n1,-6,0,8,-2,8,-3
CCOC(=O)c1sc(N(Cc2ccccc2)C(=O)COC(=O)c2ccc(O)cc2)nc1C,10,-26,-40,14,-74,11*
Cc1ccc(NC(=O)[C@@H](Cc2ccccc2)NC(=O)[C@H]2O[C@@H](n3ccc(=O)[nH]c3=O)[C@H](O)[C@@H]2O)cc1C,·,-8,·,·,·,·
Cc1ccc(OCc2nnc(SCC(=O)c3ccc4ccccc4c3)n2-c2ccc(Cl)cc2)cc1,·,13,·,·,·,·
CCOC(=O)[C@]12CCCC=C1N(Cc1ccc(OC)cc1)C(=O)[C@@H]2CC(=O)NCCCCc1ccccc1,·,-14,·,·,·,·
CNc1ccc(C=C2C=Cc3ccccc32)cc1,-9,25*,12,1,-5,-3
CCOC(=O)C(Cc1ccccc1)NC(C)=O (stereo unspecified),0,2,-24,-2,10,12*
